Data published in PubChem BioAssay AID1851 (National Center for Advancing Translational Sciences (NCATS), 2009).
The whole screen tested about 16,000 compounds, of which about 5,100 (32%) were called active. Inconclusive results (about 25%) are left out. This is one part of the list. A number with no mark means an inactive call. Calls come from the whole dose curve; as a rule, active = well fitted curve in the direction sought with a large enough effect; inconclusive = small, poorly fitted or top-dose-only effect, or effect the other way; inactive = no such curve, though single readings can be large or run the other way.
% is set by controls: 0 for no effect and ±100 for the full control effect.

These compounds were tested against Cytochrome P450 3A4 (Homo sapiens) (UniProt P08684) (assay: Cytochrome panel assay with activity outcomes). Conditions: recombinant CYP, pro-luciferin dealkylation, luminescence, p450-cyp3a4; series mostly up to 57.1 µM.
Sequence of Cytochrome P450 3A4 (Homo sapiens) (P08684 whole entry, looked up): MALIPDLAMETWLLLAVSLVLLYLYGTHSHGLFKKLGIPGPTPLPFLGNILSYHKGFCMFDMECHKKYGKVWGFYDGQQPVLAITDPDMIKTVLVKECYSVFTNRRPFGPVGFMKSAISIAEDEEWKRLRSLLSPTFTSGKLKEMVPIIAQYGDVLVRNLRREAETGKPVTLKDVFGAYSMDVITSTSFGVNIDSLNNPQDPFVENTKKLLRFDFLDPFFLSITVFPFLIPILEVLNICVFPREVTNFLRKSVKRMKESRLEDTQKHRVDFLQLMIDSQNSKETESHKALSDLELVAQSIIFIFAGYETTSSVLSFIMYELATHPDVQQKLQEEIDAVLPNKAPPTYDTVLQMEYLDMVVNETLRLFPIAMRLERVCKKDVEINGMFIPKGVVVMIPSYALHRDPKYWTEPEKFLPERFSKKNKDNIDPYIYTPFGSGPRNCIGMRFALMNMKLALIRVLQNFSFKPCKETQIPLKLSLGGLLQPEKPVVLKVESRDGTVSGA
In the case of `O=C(C[C@@H]1C=Cc2ccccc2N1C(=O)c1ccccc1)c1ccccc1`, the AC50 is reported as 3.98 µM (active).
In the case of `COc1ccccc1CNc1ccnc(-c2ccccc2OC)n1`, the AC50 is reported as 15.8 µM (active).
In the case of `CSc1nnc(-c2ccc(Cl)cc2Cl)o1`, the AC50 is reported as “inactive”.
`Cc1ccccc1NC(=O)C(C)c1cccc(C(=O)c2ccccc2)c1` (centres undefined) was tested, and the AC50 was 7.94 µM (active).
`C[n+]1ccccc1/C=N\O` was tested, and the AC50 was “inactive”.
For `Cc1cccc(Oc2coc3cc(OC(=O)c4cccs4)ccc3c2=O)c1`, the AC50 was 11.2 µM (active).
`COc1ccccc1OCC(=O)NNC(=O)c1cnccn1` was tested, and the activity, negative = inhibition was 16% [at 2.29 µM].
For `CCCCc1[nH]c(=O)c(C#N)c2c1CCCC2`, the AC50 was “inactive”.
Work on `CC(C)=CCC/C(C)=C/CO/N=C1/C[C@@H](O)[C@@H](O)[C@@H]2[C@@H]3C(=O)N(C(C)(C)C)C(=O)[C@H]3CC[C@@H]12` yielded an activity, negative = inhibition of -26.7% [at 11.4 µM].
`O=C1COc2ccc(OCc3ccc(F)cc3)cc21` was tested, and the AC50 was “inactive”.
For `O=C(NC(=S)Nc1cccc(Cl)c1N1CCCC1)c1ccc(-c2cccc([N+](=O)[O-])c2)o1`, the AC50 was 4.47 µM (active).
In the case of `CS(=O)(=O)Nc1cccc(-c2cc(NCc3cccs3)ncn2)c1`, the AC50 is reported as 15.8 µM (active).
In the case of `CN(C)c1nc(-c2ccccc2C(F)(F)F)nc2ccccc12`, the AC50 is reported as “inactive”.
For `CCC1=C(C)CN(C(=O)NCCc2ccc(S(=O)(=O)NC(=O)NC3CCC(C)CC3)cc2)C1=O` (centres undefined), the activity, negative = inhibition was -25.9% [at 25.6 µM].
With `O=C(Nc1nc2ccc(F)cc2s1)C1CCCO1` (centres undefined) the AC50 was “inactive”.
Compound `C#CCCCO/N=C1/C[C@@H](O)[C@@H](O)[C@@H]2[C@@H]3C(=O)N(CC)C(=O)[C@H]3CC[C@@H]12` has an activity, negative = inhibition of -23.5% [at 11.4 µM].
`COc1cccc(-c2cncnc2-n2ccnc2)c1` was tested, and the AC50 was 0.316 µM (active).
In the case of `Cn1cccc1/C=N/NC(=O)c1sc2ccccc2c1Cl`, the AC50 is reported as 8.91 µM (active).
With `COc1ccc(N(C)C(=O)c2ccc3nc(-c4ccccc4)c(-c4ccccc4)nc3c2)cc1` the AC50 was 7.94 µM (active).
With `C=CCN1CCc2cc(O)c(O)cc2[C@H](c2ccccc2)C1` the AC50 was “inactive”.
With `Cc1ccc(OCC(=O)NNC(=O)CCC(=O)Nc2ccc(C)cc2C)cc1` the AC50 was “inactive”.
In the case of `N#Cc1cccc(NC(=O)N2CCCC3(CCN(C(=O)c4cc(C(F)(F)F)cc(C(F)(F)F)c4)CC3)C2)c1`, the AC50 is reported as 10 µM (active).
`Cc1cnc(CNc2ncncc2-c2ccccc2C)cn1` was tested, and the AC50 was 1 µM (active).
With `COC(=O)Cn1c(=O)c2c(nc(Br)n2Cc2ccccc2Cl)n(C)c1=O` the activity, negative = inhibition was -4.19% [at 2.29 µM].
In the case of `O=C(Nc1cnc2ccccc2c1)c1cccc(-n2cnnn2)c1`, the AC50 is reported as “inactive”.
In the case of `CCCn1c(=O)c2[nH]c(-c3ccc(OCC(=O)NCCN)cc3)nc2n(CCC)c1=O`, the AC50 is reported as 2.51 µM (active).
For `CCNC(=O)c1ccc(-n2nc(C)cc2-c2ccccc2)cc1`, the AC50 was “inactive”.
For `O=c1[nH]n(-c2cccc(Cl)c2)c2ncccc12`, the AC50 was “inactive”.
In the case of `COc1ccc(NC(=O)CSc2nc(C)c3c(c2C#N)CCCC3)cc1`, the AC50 is reported as 17.8 µM (active).
With `COc1ccc(OCc2nnc(SCC(=O)O)n2N)cc1` the AC50 was “inactive”.
`CC1(C)CC(=O)C/C(=N/NC(=O)CCCOc2ccc(Cl)cc2Cl)C1` gave an activity, negative = inhibition of -15.2% [at 2.29 µM].
`CCCc1cc(=O)[nH]c(=S)[nH]1` was tested, and the AC50 was “inactive”.
With `COCCCNC(=O)/C=C/c1cccc(Cl)c1` the AC50 was “inactive”.
For `O=C(NNC(=O)c1ccncc1)c1ccncc1`, the activity, negative = inhibition was -9.5% [at 11.4 µM].
In the case of `COc1ccc2nc(SCC(=O)c3ccco3)[nH]c2c1`, the AC50 is reported as 11.2 µM (active).
In the case of `CS(=O)(=O)Nc1cccc(-c2nc(N3CCNCC3)c3ccccc3n2)c1`, the AC50 is reported as “inactive”.
With `CC1(C)Oc2ccc(C#N)cc2[C@H](N2CCCC2=O)[C@H]1O` the AC50 was “inactive”.
In the case of `CC(C)c1cccc2cc3c(nc12)-c1cccc(=O)n1C3`, the AC50 is reported as 15.8 µM (active).
In the case of `CSc1nc(N)c2ncn([C@H]3O[C@H](COP(=O)(O)OP(=O)(O)O)[C@@H](O)[C@@H]3O)c2n1`, the AC50 is reported as “inactive”.
For `CC(C(=O)NC1CCCC1)N(C(=O)c1ccc(-c2ccccc2)[nH]1)c1ccccc1F` (centres undefined), the AC50 was 3.98 µM (active).
For `O=C(O)C1C2CCC(C2)C1C(=O)NCc1ccco1` (centres undefined), the AC50 was “inactive”.
With `O=C(O)c1nnsc1-c1ccc(-c2snnc2C(=O)O)cc1` the activity, negative = inhibition was -0.252% [at 11.4 µM].
In the case of `Cn1cc(-c2nc3cnc(Oc4ccccc4)nc3n(C)c2=O)c2ccccc21`, the AC50 is reported as “inactive”.
`CCCc1cc2c(n1CCc1ccc(Cl)cc1)C(C)C1CN(C(=O)c3ccccc3)C(C)(C(=O)OC)C21` (centres undefined) was tested, and the AC50 was 5.01 µM (active).
`CCN(CC)CCNC(=O)c1ccc(Cl)c(S(=O)(=O)Nc2ccccc2OC)c1` was tested, and the AC50 was 14.1 µM (active).
In the case of `Clc1ccc(C2=C3CCCCn4c(-c5ccccc5)c[n+](c43)C2)cc1`, the AC50 is reported as “inactive”.
In the case of `COC(=O)c1ccc(/C=N\NC(=O)c2ccc(C)cc2Cl)cc1`, the AC50 is reported as 3.55 µM (active).
With `COCCN1C(=O)C(=O)/C(=C(/O)c2cccc(OC)c2)C1c1ccco1` (centres undefined) the AC50 was “inactive”.
With `O=C(CN1C(=O)NC2(CCCCCC2)C1=O)N1CCN(S(=O)(=O)c2ccc(Cl)cc2)CC1` the AC50 was 6.31 µM (active).
For `NC(CSS(=O)(=O)O)=N[C@@H]1C[C@H]2CC[C@@H]1C2`, the activity, negative = inhibition was -19.6% [at 11.4 µM].
For `COCCn1c(=O)c(-c2cn(C)c3ccccc23)nc2cnc(Oc3cccc(Cl)c3)nc21`, the AC50 was “inactive”.
`CNC(=O)[C@H](C)[C@@H]1C[C@@]1(C)[C@@H](NC(=O)OCc1ccccc1)c1ccccc1` was tested, and the AC50 was 2.51 µM (active).
For `O=c1c(-c2cccs2)nc2cnc(N3CCNCC3)nc2n1Cc1cccs1`, the AC50 was 2.51 µM (active).
For `Cc1cnc(CNc2ncncc2-c2ccccc2CN(C)C)cn1`, the AC50 was 3.16 µM (active).
`Cc1cccc2cc(CN(Cc3ccccc3)C(=O)c3cccc(F)c3)c(Cl)nc12` was tested, and the AC50 was 8.91 µM (active).
With `CN1CCCCC1=NCCCn1cnc2c1c(=O)n(C)c(=O)n2C` the AC50 was “inactive”.
`COc1ccc(NC(=O)c2ccc(C(=O)c3cc(OC)ccc3OC)cc2)cc1` was tested, and the AC50 was “inactive”.
`C=CCSc1nnc(NC(=O)COc2ccc3ccccc3c2)s1` was tested, and the AC50 was “inactive”.
`OC[C@@H]1NC[C@@H](O)[C@@H](O)[C@H]1O` was tested, and the AC50 was “inactive”.
